Records with an inconclusive call do not appear. Active and inactive are the calls of the source. Unless noted, calls come from the whole dose curve.
Columns and labels:
[1] = Nuclear factor erythroid 2-related factor 2/antioxidant responsive element (Nrf2/ARE) small molecule agonists: qHTS cell viability counter screen in human keratinocytes (AID 1919968; active = well fitted curve in the direction sought with a large enough effect in the repeat runs; an effect the other way counts as inactive or inconclusive; note: nearly all actives have a fitted effect of over 55% in size)
Summary of the method: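 Cytotoxicity was multiplexed with the Nrf2/ARE luciferase assay in the same wells. Stably transfected HaCaT keratinocytes were treated with test compounds for 23 h at 37 C. Cell viability was then measured by CellTiter-Fluor fluorescence.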

[2] = Nuclear factor erythroid 2-related factor 2/antioxidant responsive element (Nrf2/ARE) small molecule agonists: luciferase reporter gene qHTS assay in human keratinocytes (AID 1919969); note: nearly all actives have a fitted effect of over 35% in size
[3] = biological target: Gonadotropin-releasing hormone receptor (Homo sapiens) (UniProt P30968); assay: Human gonadotropin-releasing hormone receptor (GnRHR) small molecule agonists, calcium flux assay in GnRHR-HEK293 cells (AID 1920063); note: nearly all actives have a fitted effect of over 35% in size
Chain of Gonadotropin-releasing hormone receptor (Homo sapiens) (P30968 whole entry, looked up): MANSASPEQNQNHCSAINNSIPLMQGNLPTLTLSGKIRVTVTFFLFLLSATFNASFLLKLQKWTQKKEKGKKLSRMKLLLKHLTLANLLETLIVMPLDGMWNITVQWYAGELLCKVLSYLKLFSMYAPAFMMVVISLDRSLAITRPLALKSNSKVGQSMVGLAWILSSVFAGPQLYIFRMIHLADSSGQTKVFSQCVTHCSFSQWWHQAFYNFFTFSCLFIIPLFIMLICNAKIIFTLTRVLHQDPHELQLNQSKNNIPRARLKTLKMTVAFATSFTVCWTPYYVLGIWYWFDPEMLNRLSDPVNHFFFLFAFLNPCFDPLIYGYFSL
Summary of the method: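 Agonist activity was measured as intracellular calcium flux in HEK293 cells engineered to stably express human GnRHR. After dye loading for 1 hour at 37 C, compounds in DMSO were added and fluorescence was followed for 3 minutes.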

[4] = biological target: KiSS-1 receptor (Homo sapiens) (UniProt Q969F8); assay: Human kisspeptin (KISS1R) small molecule agonists, calcium flux assay in KISS1R-HEK293 cells (AID 1920064; active = well fitted curve in the direction sought with a large enough effect in the repeat runs; an effect the other way counts as inactive or inconclusive)
Chain of KiSS-1 receptor (Homo sapiens) (Q969F8 whole entry, looked up): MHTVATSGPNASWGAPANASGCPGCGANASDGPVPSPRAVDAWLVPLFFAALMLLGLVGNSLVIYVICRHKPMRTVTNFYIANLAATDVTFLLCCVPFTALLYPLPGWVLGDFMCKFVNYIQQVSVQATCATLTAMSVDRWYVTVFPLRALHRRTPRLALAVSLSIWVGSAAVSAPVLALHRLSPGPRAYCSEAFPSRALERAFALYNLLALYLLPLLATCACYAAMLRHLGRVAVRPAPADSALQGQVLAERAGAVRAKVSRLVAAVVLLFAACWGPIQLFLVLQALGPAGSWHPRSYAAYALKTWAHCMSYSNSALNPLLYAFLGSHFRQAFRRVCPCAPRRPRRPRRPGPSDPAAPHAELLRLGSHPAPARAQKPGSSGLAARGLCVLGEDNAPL
Summary of the method: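 Agonist activity is monitored as intracellular calcium rise in engineered HEK293 cells carrying human KISS1R. Cells are dye-loaded for 1 h at 37 C before compound addition, and fluorescence is recorded for 3 min.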

[5] = G protein-coupled receptor (GPCR) small molecule agonists, calcium flux assay: HEK293 wild type cell line counter screen (AID 1920065)
Summary of the method: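 Seed cells, incubate 18 h (37 C, 5% CO2); add calcium dye, 1 h at 37 C; pin-transfer compounds, ATP control or DMSO; read fluorescence 480/540 nm each second for 3 min.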

[6] = p53 small molecule agonists, cell-based qHTS assay with human liver microsomes (AID 1963577);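 note: p53 response element beta-lactamase reporter cells with liver microsomes plus NADPH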
Summary of the method: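 With metabolic activation: human liver microsomes (0.5 mg/mL final) plus NADPH (0.5 mg/mL final) added alongside compounds to p53RE-bla cells; 16 h 37 C exposure; beta-lactamase read by LiveBLAzer fluorescence.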

[7] = p53 small molecule agonists, cell-based qHTS assay with rat liver microsomes (AID 1963578)
Summary of the method: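 Metabolic activation by rat liver microsomes and NADPH, each 0.5 mg/mL final, added right after compounds to p53RE-bla reporter cells (4,000/well, plated 5 h earlier). 16 h at 37 C, then LiveBLAzer substrate for 2 h at room temperature in the dark; fluorescence read-out.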

[8] = p53 small molecule agonists, cell-based qHTS assay with human liver microsomes: qHTS cell viability counter screen (AID 1963579); note: nearly all actives have a fitted effect of over 45% in size
Summary of the method: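 Metabolic activation used human liver microsomes and NADPH, both 0.5 mg/mL final, over 16 hours at 37 C on p53RE-bla cells (4,000/well). Cytotoxicity measured by CellTiter-Glo luminescence, 30 min at room temperature.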

[9] = p53 small molecule agonists, cell-based qHTS assay with rat liver microsomes: qHTS cell viability counter screen (AID 1963580); note: nearly all actives have a fitted effect of over 45% in size
Summary of the method: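 Luminescent ATP readout (CellTiter-Glo, 30 min at room temperature) reports viability of p53RE-bla HCT-116 cells after 16 h at 37 C with test compounds under metabolic activation by rat liver microsomes and NADPH at 0.5 mg/mL final each.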

[10] = p53 small molecule agonists, cell-based qHTS assay: qHTS cell viability counter screen (AID 1963581); note: nearly all actives have a fitted effect of over 45% in size
Summary of the method: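 Viability was counter-screened in parallel with the p53 agonist reporter by measuring intracellular ATP luminescence in the same HCT-116 p53RE-bla wells after 16 h compound treatment at 37 C.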

[11] = p53 small molecule agonists, cell-based qHTS assay (AID 1963582; active = well fitted activation curve with a large enough effect in the signal ratio in the repeat runs, not every such curve was filed as active; the % refers to the signal ratio)
Summary of the method: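 Cells carrying a p53-responsive bla reporter are treated with test compounds for 16 h at 37 C; beta-lactamase activity is then detected with LiveBLAzer B/G FRET substrate after 2 h at room temperature.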

[12] = biological target: 5-hydroxytryptamine receptor 2A (Homo sapiens) (UniProt P28223); assay: 5-hydroxytryptamine receptor 2A (HTR2A) small molecule antagonists, cell-based qHTS assay (AID 1963586); note: nearly all actives have a fitted effect of over 45% in size
Chain of 5-hydroxytryptamine receptor 2A (Homo sapiens) (P28223 whole entry, looked up): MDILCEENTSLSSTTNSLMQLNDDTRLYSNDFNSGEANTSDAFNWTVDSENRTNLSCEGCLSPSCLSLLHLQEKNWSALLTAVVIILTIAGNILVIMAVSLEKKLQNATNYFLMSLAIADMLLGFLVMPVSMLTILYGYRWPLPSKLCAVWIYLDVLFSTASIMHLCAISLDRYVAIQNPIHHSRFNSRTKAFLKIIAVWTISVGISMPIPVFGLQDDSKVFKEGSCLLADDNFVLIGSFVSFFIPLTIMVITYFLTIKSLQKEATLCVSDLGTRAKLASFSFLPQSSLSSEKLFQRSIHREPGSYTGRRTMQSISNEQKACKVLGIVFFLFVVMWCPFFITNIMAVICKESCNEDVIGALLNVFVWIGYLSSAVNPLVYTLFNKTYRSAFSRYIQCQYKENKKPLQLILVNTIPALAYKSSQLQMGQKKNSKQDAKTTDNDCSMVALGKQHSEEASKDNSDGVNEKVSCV
Summary of the method: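 CHO cells stably expressing human HTR2A were plated for 18 h at 37 C, then loaded with calcium dye for 1 h. Compounds were preincubated 5 min at room temperature before DOI (4 nM solution) was added. Kinetic fluorescence was read for 3 min.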

[13] = biological target: 5-hydroxytryptamine receptor 2A (Homo sapiens) (UniProt P28223); assay: 5-hydroxytryptamine receptor 2A (HTR2A) small molecule agonists, cell-based qHTS assay (AID 1963587); note: nearly all actives have a fitted effect of over 30% in size
Summary of the method: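 HTR2A-CHO cells, plated 18 h at 37 C/5% CO2, dye-loaded 1 h at 37 C; compounds in DMSO added by pin tool (agonist mode). Intracellular calcium flux read as kinetic fluorescence on FDSS over 2 min at 1 s intervals.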

[14] = biological target: Muscarinic acetylcholine receptor M1 (Homo sapiens) (UniProt P11229); assay: Cholinergic receptor muscarinic 1 (CHRM1) small molecule antagonists, cell-based qHTS assay (AID 1963588); note: nearly all actives have a fitted effect of over 40% in size
Chain of Muscarinic acetylcholine receptor M1 (Homo sapiens) (P11229 whole entry, looked up): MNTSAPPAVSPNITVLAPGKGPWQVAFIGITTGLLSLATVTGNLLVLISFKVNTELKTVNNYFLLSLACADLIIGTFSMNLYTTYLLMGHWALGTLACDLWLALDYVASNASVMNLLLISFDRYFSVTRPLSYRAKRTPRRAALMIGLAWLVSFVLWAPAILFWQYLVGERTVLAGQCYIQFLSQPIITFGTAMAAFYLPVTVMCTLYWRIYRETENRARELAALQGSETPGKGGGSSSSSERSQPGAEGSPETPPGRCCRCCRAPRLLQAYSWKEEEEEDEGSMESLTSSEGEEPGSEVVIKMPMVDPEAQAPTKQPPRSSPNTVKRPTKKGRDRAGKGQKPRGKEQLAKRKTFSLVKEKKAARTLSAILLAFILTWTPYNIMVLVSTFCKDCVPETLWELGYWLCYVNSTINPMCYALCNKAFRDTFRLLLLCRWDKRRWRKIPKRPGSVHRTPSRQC
Summary of the method: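 Compounds were tested at 15 concentrations in three independent runs. Dye-loaded CHRM1-CHO cells were exposed 5 min at room temperature before stimulation by acetylcholine added at 50nM. Intracellular calcium was read kinetically on FDSS for 3 min.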

[15] = cAMP Responsive Elements (CRE) small molecule agonists, cell-based qHTS assay (AID 1963590)
Summary of the method: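 Cells carrying a CRE-driven beta-lactamase reporter (HEK 293T) are seeded, incubated overnight (18 h), and treated with test compounds for 3 h at 37 C; reporter activity is then detected with a FRET substrate after 2 h at room temperature.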

[16] = cAMP Responsive Elements (CRE) small molecule antagonists, cell-based qHTS assay (AID 1963591; active = well fitted inhibition curve with a large enough effect in the signal ratio in the repeat runs, not every such curve was filed as active; the % refers to the signal ratio)
Summary of the method: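 Cells (CRE-bla HEK 293T, DMEM with 10% dialyzed FBS and 25 mM HEPES) are seeded and incubated 18 h. Compounds are added with NKH477 agonist at 0.25 uM final for 3 h, then FRET substrate for 2 h.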

[17] = biological target: Beta-2 adrenergic receptor (Homo sapiens) (UniProt P07550); assay: Adrenergic beta2 receptor (ADRB2) small molecule antagonists, cell-based qHTS assay (AID 1963592); note: series mostly up to about 92 µM; nearly all actives have a fitted effect of over 50% in size
Chain of Beta-2 adrenergic receptor (Homo sapiens) (P07550 whole entry, looked up): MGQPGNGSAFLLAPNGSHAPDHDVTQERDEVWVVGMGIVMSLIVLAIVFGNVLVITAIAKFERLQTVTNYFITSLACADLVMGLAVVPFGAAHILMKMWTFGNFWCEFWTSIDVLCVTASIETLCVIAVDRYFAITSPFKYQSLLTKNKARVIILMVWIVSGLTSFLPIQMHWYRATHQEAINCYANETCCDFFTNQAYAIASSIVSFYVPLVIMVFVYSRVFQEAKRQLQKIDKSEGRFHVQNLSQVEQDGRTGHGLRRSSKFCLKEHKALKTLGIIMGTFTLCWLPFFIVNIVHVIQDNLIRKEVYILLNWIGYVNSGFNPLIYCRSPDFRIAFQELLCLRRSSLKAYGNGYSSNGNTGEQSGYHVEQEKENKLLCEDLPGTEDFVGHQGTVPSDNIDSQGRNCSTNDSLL
Summary of the method: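 Assay format: CHO-ADRB2 cells, 18-20hr seeding at 37C/5% CO2, then compound plus 1nM isoproterenol agonist mix for 0.5hr RT. Homogeneous time-resolved fluorescence cAMP detection after 1hr, expressed as 665/615 nm ratio.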

[18] = biological target: D(2) dopamine receptor (Homo sapiens) (UniProt P14416); assay: Dopamine D2 receptor (DRD2) small molecule agonists, cell-based qHTS assay (AID 1963594); note: nearly all actives have a fitted effect of over 35% in size
Chain of D(2) dopamine receptor (Homo sapiens) (P14416 whole entry, looked up): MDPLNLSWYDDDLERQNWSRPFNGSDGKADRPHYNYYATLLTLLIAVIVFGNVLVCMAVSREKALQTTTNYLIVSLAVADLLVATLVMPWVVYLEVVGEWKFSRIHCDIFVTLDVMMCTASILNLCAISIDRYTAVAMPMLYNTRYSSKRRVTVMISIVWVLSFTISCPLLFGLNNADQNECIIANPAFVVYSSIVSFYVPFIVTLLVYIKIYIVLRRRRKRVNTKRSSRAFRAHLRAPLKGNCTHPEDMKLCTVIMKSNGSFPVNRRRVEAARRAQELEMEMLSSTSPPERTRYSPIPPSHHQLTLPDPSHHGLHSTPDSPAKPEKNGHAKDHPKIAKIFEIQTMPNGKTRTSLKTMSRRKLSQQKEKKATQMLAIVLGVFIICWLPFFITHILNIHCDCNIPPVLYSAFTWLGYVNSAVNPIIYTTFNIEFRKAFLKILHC
Summary of the method: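 HEK293 cells stably expressing DRD2 were cultured 24 h at 37 C, then given Ro20-1724 (0.1 mM final) and compounds for 10 min at room temperature. NKH477 (200nM) was then added for 30 min. cAMP was read by HTRF.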

[19] = biological target: D(2) dopamine receptor (Homo sapiens) (UniProt P14416); assay: Dopamine D2 receptor (DRD2) small molecule antagonists, cell-based qHTS assay (AID 1963595; active = well fitted inhibition curve with a large enough effect in the signal ratio in the repeat runs, with a control signal flat; the % refers to the signal ratio)
Summary of the method: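 Antagonist mode in DRD2-HEK293 cells: after compound addition with 0.1 mM Ro20-1724, cells received quinpirole (12 nM) and NKH477 (200 nM) for 30 min at room temperature; HTRF cAMP read after 1 h detection.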

[20] = biological target: Muscarinic acetylcholine receptor M1 (Homo sapiens) (UniProt P11229); assay: Cholinergic receptor muscarinic 1 (CHRM1) small molecule agonists, cell-based qHTS assay (AID 1963589); note: nearly all actives have a fitted effect of over 35% in size
Summary of the method: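 Cells were plated and incubated 18 h at 37 C/5% CO2, loaded with calcium dye for 1 h at 37 C, then treated with compounds in DMSO. Fluorescence was recorded kinetically at 1 sec intervals.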

Measured: Potency

Cc1ccc(C)cc1
not listed: [20]
inactive: all other assays above

CCCCOC(=O)[C@H](C)O
not listed: [17] | [20]
inactive: all other assays above

COC(c1ccccc1)(c1ccccc1)[C@H](Oc1nc(C)cc(C)n1)C(=O)O
not listed: [18] | [19] | [20]
inactive: all other assays above

Cc1ccc(C(C)(C)O)cc1
not listed: [20]
inactive: all other assays above

CCCCCCCCO[C@@H]1O[C@H](CO)[C@@H](O)[C@H](O)[C@H]1O
not listed: [19] | [20]
inactive: all other assays above

Cc1cccc(Cl)c1
not listed: [19] | [20]
inactive: all other assays above

COC(=O)/C=C(/C)N
not listed: [20]
inactive: all other assays above

Cc1cnccn1
not listed: [15]
inactive: all other assays above

From PubChem BioAssay (Tox21)
